Assay outcomes: PubChem BioAssay, The Scripps Research Institute Molecular Screening Center
An excerpt weighted towards active compounds, which were near 3.4% of everything screened.
FBW7 act: activators of human E3 ligase FBW7 | AlphaScreen FBW7–phospho-cyclin E peptide binding, activator screen | normalized activity (activation), % at 26.1 µM | hit rate 0.13% among 650,000; in the data active means normalized activity above about 1.9%;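 further: purified mutant Fbw7 with reduced substrate affinity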
MITF inh: human MITF inhibition, primary screen. O75030. hit rate 0.91% among 650,000. inhibition, % at 2.6 µM. AlphaScreen MITF homodimerization, bead proximity signal. AID 1259374; in the data active means inhibition above about 50%
Target sequence (O75030 whole entry, looked up): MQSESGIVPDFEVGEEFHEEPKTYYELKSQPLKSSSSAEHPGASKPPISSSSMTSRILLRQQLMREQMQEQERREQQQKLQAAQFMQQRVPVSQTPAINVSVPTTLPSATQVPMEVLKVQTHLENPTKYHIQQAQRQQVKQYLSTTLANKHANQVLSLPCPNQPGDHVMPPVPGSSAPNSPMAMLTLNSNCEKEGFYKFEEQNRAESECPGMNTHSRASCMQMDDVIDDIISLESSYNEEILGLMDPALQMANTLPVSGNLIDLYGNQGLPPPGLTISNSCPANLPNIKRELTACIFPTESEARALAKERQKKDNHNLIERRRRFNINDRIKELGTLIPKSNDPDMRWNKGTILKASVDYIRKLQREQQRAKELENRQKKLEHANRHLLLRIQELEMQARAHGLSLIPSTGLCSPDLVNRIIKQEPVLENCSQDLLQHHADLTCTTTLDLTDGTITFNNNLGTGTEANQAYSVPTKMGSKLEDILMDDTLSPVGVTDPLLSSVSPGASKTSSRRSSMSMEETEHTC
GPR151 ag: activators of human GPR151; activation, % at 11.2 µM; Q8TDV0; hit rate 1% among 650,000; PathHunter beta-arrestin GPR151 cells, luminescence; in the data active means activation above about 4.9%
TEAD-YAP block: TEAD-YAP interaction inhibition | inhibition, % at 9.12 µM | HEK-TIYL cells, TEAD-Gal4/YAP UAS-luciferase luminescence | hit rate 1.4% among 640,000; in the data active means inhibition above about 32%
A number is an active result; – = inactive; · = not tested or not shown.

SMILES	FBW7 act	MITF inh	GPR151 ag	TEAD-YAP block
O=C(COC(=O)c1cc([N+](=O)[O-])ccc1Cl)Nc1ccc2ccccc2c1	–	–	–	–
COc1ccc2cc3c(N)nn(C(=O)c4ccccc4C)c3nc2c1	–	–	–	45
CN1CCC(=NNC(=O)c2c[nH]c3ccccc23)CC1	–	–	–	–
CC1=NN(C(N)=S)C(=O)C1N=Nc1ccccc1C (stereo not drawn)	–	–	–	–
CC(C)c1ccc(C(NC(=O)C2CCCCC2)c2ccc3cccnc3c2O)cc1 (stereo not drawn)	–	–	–	–
O=C(O)c1cc(S(=O)(=O)Nc2ccc(O)cc2)ccc1O	–	–	–	–
COc1ccc(N/N=C/c2cc([N+](=O)[O-])ccc2O)cc1	–	–	–	–
Cc1ccc2oc(=O)cc(CSc3nc(C)cc(C)c3C#N)c2c1	–	–	–	50.9
CCc1nc(SCc2ccc(Cl)cc2Cl)c(C#N)c2c1CCCC2	2.2	–	–	–
O=C1Nc2cc(C(=O)N3CCN(c4cccc(Cl)c4)CC3)ccc2Sc2ccccc21	–	–	–	–
CCC(=O)NC(c1cccs1)c1ccc2cccnc2c1O (stereo not drawn)	–	–	–	77
COc1ccc2c(c1)CC(C(=O)Nc1ccc(-c3cn[nH]c3)cc1OCCCO)CO2 (stereo not drawn)	–	–	–	–
c1ccc(-c2ncn(-c3ccc(Nc4nccc(-c5cncc(N6CCOCC6)c5)n4)cc3)n2)nc1	–	–	–	73
Nc1ccc(NC(=O)CN2CCCCC2)cc1	2.0	–	–	–
Cc1ccc(C2=N/C(=C\c3ccccc3OC(=O)c3ccc(Cl)cc3)C(=O)O2)cc1	–	–	–	45
NC(=O)c1ccccc1-c1nc(-c2ccccc2Cl)no1	–	–	–	–
COc1ccc(/C=C2/C(=O)NC(=O)N(c3ccc(C(C)C)cc3)C2=O)cc1O	1.9	–	–	–
Cc1cccn2c(CN(C)CCn3ccnc3)c(C(=O)N(C)CCc3ccccc3)nc12	–	–	–	–
CC(C)c1ccc(CNC(=O)C(=O)NCc2cccnc2)cc1	–	–	–	47
O=C(Nc1c2c(nn1-c1ccc(Cl)cc1)CS(=O)(=O)C2)c1ccccc1[N+](=O)[O-]	–	–	–	–
COc1ccc(OC)c(C2CNC(=O)C2)c1 (stereo not drawn)	–	–	–	–
COc1ccc(COC(=O)C2=C(C)NC3=C(C(=O)CC(c4cccs4)C3)C2c2ccc3c(c2)OCO3)cc1 (stereo not drawn)	–	–	–	–
O=C(N/N=C\c1ccc(O)cc1O)c1cnccn1	–	79	–	–
O=C(NNC(=O)C1c2ccccc2Oc2ccccc21)Nc1ccc2c(c1)OCO2	–	–	–	61.1
CCOC(=O)C1=C(C)NC(=S)NC1c1ccc(O)c(OCC)c1[N+](=O)[O-] (stereo not drawn)	–	–	–	–
SMILES	FBW7 act	MITF inh	GPR151 ag	TEAD-YAP block
CN1CCCC(OC(=O)/C=C/c2ccccc2)C1 (stereo not drawn)	–	–	–	–
O=C(Nc1ccc(Br)cc1)c1nn2c(c1Br)NC(c1ccccc1)CC2C(F)(F)F (stereo not drawn)	–	–	–	–
Cc1ccc(N=C(NN)c2ccc3ccccc3n2)c(C)c1	–	–	–	–
CCOC(=O)N1CCc2c(sc(NC(=O)c3ccc(N(C)C)cc3)c2C#N)C1	–	–	–	49
CCCS(=O)(=O)N1CCC(c2nc3c(nnn3Cc3ccccc3)c(=O)[nH]2)CC1	–	–	–	–
Cc1ccccc1Nc1nc(Cl)c(C=O)s1	–	–	–	40
CN(Cc1ccccc1)C(=O)COc1ccc2ccccc2c1	–	–	–	–
COc1ccc(Cc2cnc(NC(=O)/C=C/c3ccccc3)s2)cc1	–	–	–	56
Cc1ccc(C(=O)Nc2ccc(Cl)cc2Cl)o1	–	–	–	–
c1cc(-n2cnc3c(NC4CC4)nc(NCCN4CCOCC4)nc32)cs1	–	–	–	41
O=C(Nc1ccc2c(c1)OCCO2)c1ccc(F)cc1	–	–	–	43.4
CCOC(=O)c1cccc(NC(=O)COc2ccc(Cl)cc2Cl)c1	–	–	–	81
NC(=O)N/N=C/c1cccc(C(=O)O)c1O	–	–	–	–
COc1ccc2cc(S(=O)(=O)NCc3ccccc3)ccc2c1	–	–	–	–
Cc1ccc(-c2csc(NC(=O)c3ccc(S(=O)(=O)N4CCc5ccccc5C4)cc3)n2)o1	–	–	–	44.5
CCOc1cccc(C2C(C(=O)OCCSCC)=C(C)NC3=C2C(=O)C(C(=O)OC)C(C)C3)c1 (stereo not drawn)	1.9	–	–	–
O=C1NC(=Nc2ccc(F)cc2)S/C1=C\c1ccco1	–	–	–	–
CC1CCCN(C2=NC(=O)/C(=C\c3ccc(N(C)C)cc3)S2)C1 (stereo not drawn)	–	–	–	59.0
CC(=O)NC1=NC(=O)/C(=C/c2cc(C)n(-c3ccc4c(c3)OCO4)c2C)S1	–	–	–	–
Cc1ccccc1-n1c(SCC(=O)Nc2nccs2)nnc1-c1cccnc1	–	–	–	62
CCOC(=O)c1cccc(NC2C=CS(=O)(=O)C2)c1 (stereo not drawn)	–	–	–	63
CCCCOC(=O)c1ccc(NC(=O)COc2ccc(Cl)cc2Cl)cc1	–	–	–	–
Cc1ncc([N+](=O)[O-])n1S(=O)(=O)c1cccc2ccccc12	2.3	–	–	–
CCOc1ncccc1C(=O)Nc1ccc2c(C)cc(=O)oc2c1	–	–	–	–
COC(=O)c1c(N)sc(C(=O)Nc2cccc(Cl)c2)c1C	–	–	–	72
SMILES	FBW7 act	MITF inh	GPR151 ag	TEAD-YAP block
Cc1ccc(-c2cccc3cnc(Nc4ccc(C(=O)N5CCN(C)CC5)cc4)nc23)cn1	–	–	–	55.0
COc1ccccc1C(=O)Nc1cccc(N2CCC(NCCc3ccco3)CC2)c1	–	–	–	44
COc1ccccc1C(=O)Nc1cccc(N2CCC(NCc3ccsc3)CC2)c1	–	–	–	–
CC(=O)CSc1nc(C2CC2)cc(C(F)(F)F)c1C#N	2.7	–	–	–
COc1ccc(C(CC(=O)O)NC(=O)c2ccc([N+](=O)[O-])cc2)cc1OC (stereo not drawn)	–	–	–	–
O=CC1=C(N2CCOCC2)/C(=C/c2cccc([N+](=O)[O-])c2)CC1	–	–	–	–
CCC(C)NC(=O)c1ccc2c(c1)ncn2-c1ccc(C(C)C)cc1 (stereo not drawn)	–	–	–	–
CC(=O)N(/N=C1\Sc2ccccc2C1=O)c1cccc(C)c1	–	–	–	–
COC(=O)c1ccccc1NC(=O)c1sc2ncnc(N(C)c3ccccc3)c2c1C	–	–	–	–
CC(=O)Nc1cccc(-c2cnc(NCCCc3ccccc3)c3nccn23)c1	–	–	–	93
CC1=NN(c2cccc(C(=O)O)c2)C(=O)/C1=C\c1ccco1	–	65	–	–
CC(C)n1cnc2c(NCc3nc4ccccc4[nH]3)nc(Nc3ccc(-n4ccnc4)cc3)nc21	–	–	–	46.2
COc1cccc(OCCn2cncn2)c1	–	–	–	–
O=c1c(Cl)c(Cl)cnn1-c1ccc(Cl)cc1	–	–	–	82.3
